# Measurements from PMC7862700, “An all-to-all approach to the identification of sequence-specific readers for epigenetic DNA modifications on cytosine”.
# What was measured:
# Assay in all cases: DAPPL (digital affinity profiling via proximity ligation, sequencing); 10 mM Tris-HCl pH 7.5, 50 mM NaCl, 1 mM DTT, 4% glycerol, room temperature, 30 min; GST-TFs on glutathione beads, 16-mer random dsDNA library, 0.1% formaldehyde crosslink after washing; high values mean tight binding
# FLI1 = target: T1, FLI1 (Homo sapiens, UniProt Q01543 1-452); conditions: protein: recombinant; tags: N-terminal GST; dsDNA, one strand shown
# T1 sequence: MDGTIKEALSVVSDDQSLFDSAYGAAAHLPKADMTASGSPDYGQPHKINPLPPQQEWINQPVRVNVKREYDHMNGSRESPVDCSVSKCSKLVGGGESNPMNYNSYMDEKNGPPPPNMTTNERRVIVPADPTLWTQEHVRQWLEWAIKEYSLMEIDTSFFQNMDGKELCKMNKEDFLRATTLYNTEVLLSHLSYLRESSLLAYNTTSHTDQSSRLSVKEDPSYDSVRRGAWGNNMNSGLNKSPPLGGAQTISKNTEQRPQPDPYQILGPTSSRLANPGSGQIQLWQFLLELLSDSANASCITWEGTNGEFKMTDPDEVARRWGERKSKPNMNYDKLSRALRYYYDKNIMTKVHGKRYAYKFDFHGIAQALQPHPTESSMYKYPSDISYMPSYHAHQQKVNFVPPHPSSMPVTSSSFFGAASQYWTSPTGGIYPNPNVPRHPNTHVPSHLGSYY
# How it was run: (§1)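 A tag-only sample was pooled with DNA-barcoded human transcription factors that had been expressed in yeast as GST fusions and captured on glutathione beads. The pools were incubated for 30 min at room temperature with 200 nmole of a random double-stranded 16-mer DNA library in Tris/NaCl/DTT/glycerol buffer, then washed, crosslinked with 0.1% formaldehyde, proximity-ligated (BsaI/T4 ligase, 1 h, 37 °C), PCR-amplified and sequenced on an Illumina NextSeq500. Binding signal is each hexamer's read frequency for a factor divided by its frequency for the tag-only sample.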
# ELK1 = target: T2, ELK1 (Homo sapiens, UniProt P19419 1-428); conditions: protein: recombinant; tags: N-terminal GST; dsDNA, one strand shown
# T2 sequence: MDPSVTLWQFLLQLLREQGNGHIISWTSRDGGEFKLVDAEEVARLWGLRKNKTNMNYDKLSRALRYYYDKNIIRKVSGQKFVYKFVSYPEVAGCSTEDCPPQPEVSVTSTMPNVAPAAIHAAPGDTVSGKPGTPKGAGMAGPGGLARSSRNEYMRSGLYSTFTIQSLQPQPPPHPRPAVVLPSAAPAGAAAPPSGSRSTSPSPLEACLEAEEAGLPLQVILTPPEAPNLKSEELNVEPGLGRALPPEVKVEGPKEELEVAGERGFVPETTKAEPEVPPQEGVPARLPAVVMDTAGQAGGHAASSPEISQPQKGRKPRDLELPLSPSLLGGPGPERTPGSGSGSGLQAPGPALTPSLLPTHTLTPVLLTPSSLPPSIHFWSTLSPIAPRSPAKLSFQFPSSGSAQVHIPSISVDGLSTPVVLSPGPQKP
# How it was run: as §1
# GABPA = target: T3, GABPA (Homo sapiens, UniProt Q06546 1-454); conditions: protein: recombinant; tags: N-terminal GST; dsDNA, one strand shown
# T3 sequence: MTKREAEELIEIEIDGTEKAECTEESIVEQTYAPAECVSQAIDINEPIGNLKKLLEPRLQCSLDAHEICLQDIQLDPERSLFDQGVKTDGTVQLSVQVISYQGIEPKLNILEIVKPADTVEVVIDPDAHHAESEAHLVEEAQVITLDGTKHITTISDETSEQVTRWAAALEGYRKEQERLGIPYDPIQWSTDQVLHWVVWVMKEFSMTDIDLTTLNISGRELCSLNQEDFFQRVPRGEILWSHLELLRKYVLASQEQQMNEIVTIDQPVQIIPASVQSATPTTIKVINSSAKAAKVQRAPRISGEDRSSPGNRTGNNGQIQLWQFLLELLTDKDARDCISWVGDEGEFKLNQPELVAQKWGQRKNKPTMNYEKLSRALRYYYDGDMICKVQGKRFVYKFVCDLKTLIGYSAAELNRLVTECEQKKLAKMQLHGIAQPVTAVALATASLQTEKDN
# How it was run: as §1
# ERG = target: T4, ERG (Homo sapiens, UniProt P11308 1-479); conditions: protein: recombinant; tags: N-terminal GST; dsDNA, one strand shown
# T4 sequence: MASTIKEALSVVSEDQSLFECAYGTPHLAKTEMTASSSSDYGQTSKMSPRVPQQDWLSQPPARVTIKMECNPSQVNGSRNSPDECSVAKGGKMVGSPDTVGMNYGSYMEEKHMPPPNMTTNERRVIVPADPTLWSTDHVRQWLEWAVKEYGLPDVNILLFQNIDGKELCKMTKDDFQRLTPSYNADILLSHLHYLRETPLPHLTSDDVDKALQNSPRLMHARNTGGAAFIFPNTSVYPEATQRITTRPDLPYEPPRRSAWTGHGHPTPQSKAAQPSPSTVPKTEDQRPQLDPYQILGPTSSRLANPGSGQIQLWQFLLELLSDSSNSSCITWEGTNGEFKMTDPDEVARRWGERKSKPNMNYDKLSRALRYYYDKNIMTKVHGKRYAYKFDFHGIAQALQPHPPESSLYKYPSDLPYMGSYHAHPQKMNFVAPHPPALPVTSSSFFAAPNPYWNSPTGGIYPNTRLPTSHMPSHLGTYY
# How it was run: as §1
# ELF1 = ELF1 (Homo sapiens, UniProt P32519 1-619); conditions: protein: recombinant; tags: N-terminal GST; dsDNA, one strand shown
# Chain of ELF1 (P32519 whole entry): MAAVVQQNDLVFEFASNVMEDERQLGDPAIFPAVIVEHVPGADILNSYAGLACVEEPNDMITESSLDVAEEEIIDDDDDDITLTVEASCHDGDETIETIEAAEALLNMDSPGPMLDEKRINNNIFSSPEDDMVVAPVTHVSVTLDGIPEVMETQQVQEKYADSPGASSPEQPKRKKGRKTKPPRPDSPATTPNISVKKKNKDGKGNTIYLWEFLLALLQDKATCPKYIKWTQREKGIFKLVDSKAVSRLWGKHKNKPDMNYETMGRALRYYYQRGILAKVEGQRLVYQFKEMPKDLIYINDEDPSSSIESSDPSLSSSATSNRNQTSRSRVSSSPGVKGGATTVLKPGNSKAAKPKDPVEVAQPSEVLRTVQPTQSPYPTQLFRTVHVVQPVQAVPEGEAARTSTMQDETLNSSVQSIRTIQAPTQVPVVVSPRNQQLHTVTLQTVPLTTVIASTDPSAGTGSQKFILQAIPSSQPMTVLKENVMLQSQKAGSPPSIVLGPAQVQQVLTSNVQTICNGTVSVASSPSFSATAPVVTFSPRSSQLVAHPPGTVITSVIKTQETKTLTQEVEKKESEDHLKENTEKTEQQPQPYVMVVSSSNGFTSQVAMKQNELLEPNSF
# How it was run: as §1
# EHF = target: T5, EHF (Homo sapiens, UniProt Q9NZC4 1-300); conditions: protein: recombinant; tags: N-terminal GST; dsDNA, one strand shown
# T5 sequence: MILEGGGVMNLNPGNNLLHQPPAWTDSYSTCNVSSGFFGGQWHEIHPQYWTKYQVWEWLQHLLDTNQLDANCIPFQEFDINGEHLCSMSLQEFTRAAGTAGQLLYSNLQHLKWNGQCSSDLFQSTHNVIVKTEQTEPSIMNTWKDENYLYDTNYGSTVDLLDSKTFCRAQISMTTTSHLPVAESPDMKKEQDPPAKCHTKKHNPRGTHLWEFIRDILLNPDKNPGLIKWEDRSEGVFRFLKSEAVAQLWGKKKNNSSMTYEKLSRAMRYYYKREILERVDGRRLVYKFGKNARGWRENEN
# How it was run: as §1
# SPI1 = SPI1 (Homo sapiens, UniProt P17947 1-270); conditions: protein: recombinant; tags: N-terminal GST; dsDNA, one strand shown
# How it was run: as §1
# SPIB = SPIB (Homo sapiens, UniProt Q01892 1-262); conditions: protein: recombinant; tags: N-terminal GST; dsDNA, one strand shown
# Chain of SPIB (Q01892 whole entry): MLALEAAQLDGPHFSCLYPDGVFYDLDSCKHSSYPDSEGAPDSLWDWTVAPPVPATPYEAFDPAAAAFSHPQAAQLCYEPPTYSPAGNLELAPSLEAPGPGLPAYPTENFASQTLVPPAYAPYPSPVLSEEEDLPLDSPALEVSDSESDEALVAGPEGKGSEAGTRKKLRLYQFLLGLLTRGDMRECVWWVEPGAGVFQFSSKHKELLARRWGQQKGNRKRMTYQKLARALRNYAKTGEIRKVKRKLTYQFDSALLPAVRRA
# How it was run: as §1
# ELK3 = target: T6, ELK3 (Homo sapiens, UniProt P41970 1-407); conditions: protein: recombinant; tags: N-terminal GST; dsDNA, one strand shown
# T6 sequence: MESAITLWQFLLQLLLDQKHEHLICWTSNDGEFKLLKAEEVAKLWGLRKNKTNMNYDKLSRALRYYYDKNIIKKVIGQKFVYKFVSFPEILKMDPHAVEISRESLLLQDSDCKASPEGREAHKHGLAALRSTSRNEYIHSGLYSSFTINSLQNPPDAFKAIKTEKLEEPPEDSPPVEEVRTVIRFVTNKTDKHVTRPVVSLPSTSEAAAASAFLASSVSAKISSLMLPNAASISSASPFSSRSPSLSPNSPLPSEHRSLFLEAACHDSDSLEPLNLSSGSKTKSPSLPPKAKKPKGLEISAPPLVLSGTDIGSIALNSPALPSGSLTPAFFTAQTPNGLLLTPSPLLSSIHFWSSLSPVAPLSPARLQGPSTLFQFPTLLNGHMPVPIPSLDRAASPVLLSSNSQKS
# How it was run: as §1
# FEV = target: T7, FEV (Homo sapiens, UniProt Q99581 1-238); conditions: protein: recombinant; tags: N-terminal GST; dsDNA, one strand shown
# T7 sequence: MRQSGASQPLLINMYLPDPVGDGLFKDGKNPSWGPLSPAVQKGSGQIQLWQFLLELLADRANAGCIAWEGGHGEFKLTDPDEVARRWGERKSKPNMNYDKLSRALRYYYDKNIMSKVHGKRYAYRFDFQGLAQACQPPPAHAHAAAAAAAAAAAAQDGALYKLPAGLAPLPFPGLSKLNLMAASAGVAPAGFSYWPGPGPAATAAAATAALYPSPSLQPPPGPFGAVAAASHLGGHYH
# How it was run: as §1
# ETV5 = ETV5 (Homo sapiens, UniProt P41161 1-510); conditions: protein: recombinant; tags: N-terminal GST; dsDNA, one strand shown
# Chain of ETV5 (P41161 whole entry): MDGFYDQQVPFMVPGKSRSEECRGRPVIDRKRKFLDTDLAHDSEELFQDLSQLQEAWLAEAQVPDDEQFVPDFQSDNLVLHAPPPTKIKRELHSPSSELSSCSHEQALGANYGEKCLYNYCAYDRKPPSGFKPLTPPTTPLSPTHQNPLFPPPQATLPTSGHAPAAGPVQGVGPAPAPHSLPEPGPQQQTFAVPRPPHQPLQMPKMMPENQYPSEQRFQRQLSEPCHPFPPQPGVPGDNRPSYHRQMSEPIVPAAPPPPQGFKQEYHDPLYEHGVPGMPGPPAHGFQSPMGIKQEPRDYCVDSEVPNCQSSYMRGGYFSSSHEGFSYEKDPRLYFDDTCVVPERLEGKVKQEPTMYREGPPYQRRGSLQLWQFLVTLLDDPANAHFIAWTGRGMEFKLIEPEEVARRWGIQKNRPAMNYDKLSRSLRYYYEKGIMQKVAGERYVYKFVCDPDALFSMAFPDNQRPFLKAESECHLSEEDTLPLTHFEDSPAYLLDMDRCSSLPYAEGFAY
# How it was run: as §1
# HSF1 = HSF1 (Homo sapiens, UniProt Q00613 1-529); conditions: protein: recombinant; tags: N-terminal GST; chain copies: 3; dsDNA, one strand shown
# Chain of HSF1 (Q00613 whole entry): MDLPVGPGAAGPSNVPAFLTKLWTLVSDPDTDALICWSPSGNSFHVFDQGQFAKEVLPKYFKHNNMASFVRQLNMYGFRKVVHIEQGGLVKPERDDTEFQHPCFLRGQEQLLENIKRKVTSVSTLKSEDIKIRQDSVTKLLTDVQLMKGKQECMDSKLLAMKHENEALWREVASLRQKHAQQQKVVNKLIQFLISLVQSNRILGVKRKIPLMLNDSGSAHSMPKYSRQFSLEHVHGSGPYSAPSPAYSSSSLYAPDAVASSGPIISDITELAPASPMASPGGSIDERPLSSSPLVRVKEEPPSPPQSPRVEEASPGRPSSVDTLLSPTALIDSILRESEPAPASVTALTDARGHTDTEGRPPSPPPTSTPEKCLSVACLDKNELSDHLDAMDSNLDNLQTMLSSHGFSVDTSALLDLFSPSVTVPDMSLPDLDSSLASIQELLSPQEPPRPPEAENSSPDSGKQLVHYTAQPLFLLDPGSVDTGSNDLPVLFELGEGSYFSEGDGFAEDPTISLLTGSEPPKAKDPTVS
# How it was run: as §1
# SPIC = target: T8, SPIC (Homo sapiens, UniProt Q8N5J4 1-248); conditions: protein: recombinant; tags: N-terminal GST; dsDNA, one strand shown
# T8 sequence: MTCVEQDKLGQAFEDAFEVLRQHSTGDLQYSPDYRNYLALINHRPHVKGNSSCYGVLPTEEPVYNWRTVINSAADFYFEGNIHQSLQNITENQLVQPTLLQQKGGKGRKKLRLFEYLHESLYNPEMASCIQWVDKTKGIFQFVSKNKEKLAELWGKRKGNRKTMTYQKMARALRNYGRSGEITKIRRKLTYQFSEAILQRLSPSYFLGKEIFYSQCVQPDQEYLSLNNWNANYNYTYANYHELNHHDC
# How it was run: as §1
# ELF4 = ELF4 (Homo sapiens, UniProt Q99607 1-663); conditions: protein: recombinant; tags: N-terminal GST; dsDNA, one strand shown
# Chain of ELF4 (Q99607 whole entry): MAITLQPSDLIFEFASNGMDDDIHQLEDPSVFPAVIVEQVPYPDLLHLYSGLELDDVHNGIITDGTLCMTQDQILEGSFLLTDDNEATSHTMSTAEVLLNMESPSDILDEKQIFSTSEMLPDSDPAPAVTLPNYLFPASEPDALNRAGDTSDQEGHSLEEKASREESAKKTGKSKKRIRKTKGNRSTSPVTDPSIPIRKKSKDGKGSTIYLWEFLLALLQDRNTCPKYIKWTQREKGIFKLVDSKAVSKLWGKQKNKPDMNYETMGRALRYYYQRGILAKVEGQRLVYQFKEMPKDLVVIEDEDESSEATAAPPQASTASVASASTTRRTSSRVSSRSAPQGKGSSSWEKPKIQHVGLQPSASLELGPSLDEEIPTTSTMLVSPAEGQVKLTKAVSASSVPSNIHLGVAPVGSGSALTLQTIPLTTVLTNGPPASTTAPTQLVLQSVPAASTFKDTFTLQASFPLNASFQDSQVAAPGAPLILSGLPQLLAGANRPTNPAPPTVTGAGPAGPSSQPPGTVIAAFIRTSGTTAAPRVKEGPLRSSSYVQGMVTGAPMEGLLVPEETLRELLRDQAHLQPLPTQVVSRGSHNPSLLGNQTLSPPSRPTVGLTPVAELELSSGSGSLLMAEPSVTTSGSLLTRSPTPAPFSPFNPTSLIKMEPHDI
# How it was run: as §1
# ELK4 = target: T9, ELK4 (Homo sapiens, UniProt P28324-2 1-405); conditions: protein: recombinant; tags: N-terminal GST; dsDNA, one strand shown
# T9 sequence: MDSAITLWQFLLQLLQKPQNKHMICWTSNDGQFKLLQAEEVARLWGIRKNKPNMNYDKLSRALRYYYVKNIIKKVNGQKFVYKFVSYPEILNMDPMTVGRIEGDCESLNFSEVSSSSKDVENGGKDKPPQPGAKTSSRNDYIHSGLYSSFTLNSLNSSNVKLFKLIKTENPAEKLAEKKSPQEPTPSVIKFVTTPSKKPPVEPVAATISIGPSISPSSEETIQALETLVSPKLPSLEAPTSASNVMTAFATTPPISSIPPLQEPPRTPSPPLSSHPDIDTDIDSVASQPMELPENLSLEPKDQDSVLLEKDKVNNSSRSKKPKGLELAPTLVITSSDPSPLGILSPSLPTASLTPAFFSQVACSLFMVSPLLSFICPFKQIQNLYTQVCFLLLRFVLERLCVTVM
# How it was run: as §1
# ETV2 = target: T10, ETV2 (Homo sapiens, UniProt O00321 1-342); conditions: protein: recombinant; tags: N-terminal GST; dsDNA, one strand shown
# T10 sequence: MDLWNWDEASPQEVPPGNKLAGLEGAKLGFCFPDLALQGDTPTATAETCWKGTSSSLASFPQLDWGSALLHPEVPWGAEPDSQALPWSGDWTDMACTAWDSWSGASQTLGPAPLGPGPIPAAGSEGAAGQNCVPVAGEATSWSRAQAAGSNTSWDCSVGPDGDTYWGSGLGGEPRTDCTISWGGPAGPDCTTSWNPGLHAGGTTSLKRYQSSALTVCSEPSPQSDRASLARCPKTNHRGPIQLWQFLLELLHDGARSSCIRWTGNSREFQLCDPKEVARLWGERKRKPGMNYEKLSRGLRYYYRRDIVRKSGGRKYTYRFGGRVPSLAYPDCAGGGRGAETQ
# How it was run: as §1
# ELF3 = target: T11, ELF3 (Homo sapiens, UniProt P78545 1-371); conditions: protein: recombinant; tags: N-terminal GST; dsDNA, one strand shown
# T11 sequence: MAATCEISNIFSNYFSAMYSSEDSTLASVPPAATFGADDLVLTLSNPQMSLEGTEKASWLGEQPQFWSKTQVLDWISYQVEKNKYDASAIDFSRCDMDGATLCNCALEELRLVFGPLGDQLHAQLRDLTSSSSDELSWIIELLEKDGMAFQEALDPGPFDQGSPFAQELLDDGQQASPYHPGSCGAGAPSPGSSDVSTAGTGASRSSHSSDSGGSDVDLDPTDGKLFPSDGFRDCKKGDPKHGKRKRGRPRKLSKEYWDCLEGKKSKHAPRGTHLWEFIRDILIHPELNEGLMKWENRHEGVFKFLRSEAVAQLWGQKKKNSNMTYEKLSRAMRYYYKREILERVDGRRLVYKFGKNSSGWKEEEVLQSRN
# How it was run: as §1
# CRX = CRX (Homo sapiens, UniProt O43186 1-299); conditions: protein: recombinant; tags: N-terminal GST; dsDNA, one strand shown
# Chain of CRX (O43186 whole entry): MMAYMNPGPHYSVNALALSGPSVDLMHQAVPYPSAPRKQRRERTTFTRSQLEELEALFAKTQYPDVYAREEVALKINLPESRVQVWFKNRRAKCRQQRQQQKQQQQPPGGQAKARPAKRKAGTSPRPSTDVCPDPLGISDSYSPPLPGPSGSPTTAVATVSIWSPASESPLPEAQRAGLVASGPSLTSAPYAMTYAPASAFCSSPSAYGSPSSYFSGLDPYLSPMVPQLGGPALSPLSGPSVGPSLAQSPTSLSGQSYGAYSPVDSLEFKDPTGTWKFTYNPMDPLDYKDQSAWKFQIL
# How it was run: as §1
# ETV1 = ETV1 (Homo sapiens, UniProt P50549 1-477); conditions: protein: recombinant; tags: N-terminal GST; dsDNA, one strand shown
# Chain of ETV1 (P50549 whole entry): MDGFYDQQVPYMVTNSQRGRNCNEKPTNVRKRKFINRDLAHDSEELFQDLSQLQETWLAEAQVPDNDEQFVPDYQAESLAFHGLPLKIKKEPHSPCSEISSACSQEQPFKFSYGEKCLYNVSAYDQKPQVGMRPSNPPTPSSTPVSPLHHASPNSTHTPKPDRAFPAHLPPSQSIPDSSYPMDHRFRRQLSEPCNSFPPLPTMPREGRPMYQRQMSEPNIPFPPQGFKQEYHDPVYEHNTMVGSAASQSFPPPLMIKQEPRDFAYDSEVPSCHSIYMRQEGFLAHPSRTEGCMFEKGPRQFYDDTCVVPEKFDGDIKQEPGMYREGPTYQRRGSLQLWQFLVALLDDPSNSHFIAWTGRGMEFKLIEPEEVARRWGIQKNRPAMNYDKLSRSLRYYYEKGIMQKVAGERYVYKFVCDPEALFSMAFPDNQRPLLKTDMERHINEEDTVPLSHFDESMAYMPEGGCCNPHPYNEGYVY
# How it was run: as §1
sequence,measurement,setting,value
CTCTCC,binding signal,FLI1,"1.35 fold enrichment (6-mer frequency, TF over GST control)"
same,binding signal,ELK1,"1.33 fold enrichment (6-mer frequency, TF over GST control)"
same,binding signal,GABPA,"1.37 fold enrichment (6-mer frequency, TF over GST control)"
same,binding signal,ERG,"1.22 fold enrichment (6-mer frequency, TF over GST control)"
same,binding signal,ELF1,"1.4 fold enrichment (6-mer frequency, TF over GST control)"
same,binding signal,EHF,"1.34 fold enrichment (6-mer frequency, TF over GST control)"
same,binding signal,SPI1,"1.41 fold enrichment (6-mer frequency, TF over GST control)"
same,binding signal,SPIB,"1.35 fold enrichment (6-mer frequency, TF over GST control)"
same,binding signal,ELK3,"1.37 fold enrichment (6-mer frequency, TF over GST control)"
same,binding signal,FEV,"1.32 fold enrichment (6-mer frequency, TF over GST control)"
same,binding signal,ETV5,"1.24 fold enrichment (6-mer frequency, TF over GST control)"
same,binding signal,HSF1,"1.32 fold enrichment (6-mer frequency, TF over GST control)"
same,binding signal,SPIC,"1.41 fold enrichment (6-mer frequency, TF over GST control)"
same,binding signal,ELF4,"1.5 fold enrichment (6-mer frequency, TF over GST control)"
same,binding signal,ELK4,"1.37 fold enrichment (6-mer frequency, TF over GST control)"
same,binding signal,ETV2,"1.32 fold enrichment (6-mer frequency, TF over GST control)"
same,binding signal,ELF3,"1.6 fold enrichment (6-mer frequency, TF over GST control)"
same,binding signal,CRX,"1.15 fold enrichment (6-mer frequency, TF over GST control)"
same,binding signal,ETV1,"1.42 fold enrichment (6-mer frequency, TF over GST control)"
